Assay [1] in a line: qHTS drug screen for cell cycle checkpoint inhibitors in PARPi-resistant BRCA-mutant ovarian cancer cell lines. (AID 1963452; calls by dose curve; also: potency is read from the fitted curve at half-maximal effect). To be noted: PEO1/OlaR viability, CellTiter-Glo luminescence, 96 h; for Z-AUC: stronger effect = lower value. The method, boiled down: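 PEO1, PEO4 and PEO1/OlaR ovarian cancer cells, 600 per well, exposed 96 h at 37C to a dilution series. Viability read by CellTiter-Glo luminescence, normalized to DMSO and empty wells; activity summarized as Z-AUC.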

Assay [2] is described as follows: qHTS for identification of novel therapeutic agents for treatment of microphthalmiaassociated transcription factor (MiT) renal cell carcinoma (RCC) (AID 1963991; calls by dose curve; also: potency is read from the fitted curve at half-maximal effect). To be noted: CellTiter-Glo, 48 h; for z-score: stronger effect = lower value. In outline: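 Three TFE3-fusion RCC lines (UOK109, UOK124, UOK145), 500 cells/well in complete medium, were treated with MIPE 4.0 compounds for 48 hours at 37 C. Viability was by CellTiter-Glo luminescence, normalized to DMSO (100%) and empty wells (0%); curves fitted over 11 concentrations.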
A general note: qHTS replaces the single test concentration by a dilution series.

Assay [3] in a line: qHTS profiling for inhibitors of Plasmodium falciparum proliferation (AID 504749).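 Also: 0% = DMSO vehicle and full inhibition = artemisinin control; nearly all actives have a fitted effect of over 60% in size.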 To be noted: P. falciparum in erythrocytes, SYBR Green DNA, 72 h, at 28.7 µM (top of the series). In outline: (§1)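 SYBR Green fluorescence (ex 485 nm, em 535 nm) reports parasite DNA after 72 h compound exposure of infected red cells at 0.3% parasitemia, 2.5% hematocrit; signal normalized to 0.29 uM artemisinin and vehicle wells.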

A further assay deals with 3D7. The description is as above. The conditions noted are these: P. falciparum in erythrocytes, SYBR Green DNA, 72 h; series mostly up to 28.7 µM. The method, boiled down: as §1
The subject of another assay is 7G8. Described as above. The conditions noted are these: P. falciparum in erythrocytes, SYBR Green DNA, 72 h; series mostly up to 28.7 µM. The method, boiled down: as §1
The test system of the next assay is AA1029. Described as above. To be noted: P. falciparum in erythrocytes, SYBR Green DNA, 72 h; series mostly up to 28.7 µM. The method, boiled down: as §1
The test system of another assay is AS120. The assay is described as above. To be noted: P. falciparum in erythrocytes, SYBR Green DNA, 72 h; series mostly up to 28.7 µM. The method, boiled down: as §1
For another assay, the system named is ATS189. Described as above. The conditions noted are these: P. falciparum in erythrocytes, SYBR Green DNA, 72 h; series mostly up to 28.7 µM. The method, boiled down:
as §1

In the next assay the test system is ATS95. The assay is described as above. The conditions noted are these: P. falciparum in erythrocytes, SYBR Green DNA, 72 h; series mostly up to 28.7 µM. In outline:
as §1

The test system of a further assay is C2A. The assay is described as above. To be noted: P. falciparum in erythrocytes, SYBR Green DNA, 72 h; series mostly up to 28.7 µM. In outline:
as §1

A further assay deals with CP185. The description is as above. To be noted: P. falciparum in erythrocytes, SYBR Green DNA, 72 h; series mostly up to 28.7 µM. In outline:
as §1

The subject of a further assay is CP191. The assay is described as above. To be noted: P. falciparum in erythrocytes, SYBR Green DNA, 72 h; series mostly up to 28.7 µM. The method, boiled down: as §1
The test system of the next assay is CP192. Described as above. The conditions noted are these: P. falciparum in erythrocytes, SYBR Green DNA, 72 h; series mostly up to 28.7 µM. The method, boiled down:
as §1

A further assay relates to CP194. The assay is described as above. To be noted: P. falciparum in erythrocytes, SYBR Green DNA, 72 h; series mostly up to 28.7 µM. In outline:
as §1

A further assay relates to CP201. The assay is described as above. The conditions noted are these: P. falciparum in erythrocytes, SYBR Green DNA, 72 h; series mostly up to 28.7 µM. The method, boiled down:
as §1

[4] abbreviates: measured here: PEO1 parental Z-AUC.
Where [5] appears, read: TFE3-RCC UOK109 viability, measured here: UOK109 Z-AUC.
Setting [6] is: TFE3-RCC viability, measured here: UOK124 Z-AUC.
Where [7] appears, read: TFE3-RCC viability, measured here: UOK145 Z-AUC.

The structures appear in SMILES notation. Inconclusive results are not listed. Calls of active or inactive are those of the source. Unless noted, calls follow the shape of the dose curve; as a rule, active = well fitted inhibition curve with a large enough effect; inconclusive = small, poorly fitted or top-dose-only effect; inactive = flat fitted curve, though single readings scatter.

This is an account of results in PubChem BioAssay (NCATS).

Consider `O=C(O)c1cc(=O)c2c(OCC(O)COc3cccc4oc(C(=O)O)cc(=O)c34)cccc2o1`, for which the results for the Z-AUC in assay [1], in [1] (setting [4]) and in [1] (measured here: PEO4 Z-AUC) were 1.18 (inactive), 1.06 and 1, respectively. In addition, the z-score in assay [2] (setting [5]) is 0.209; in assay [2] (setting [6]), 0.177; in assay [2] (setting [7]), -0.326. In addition, the results for the activity, negative = inhibition in assay [3] (parasite line A) and in assay [3] (parasite line B) were 8.12% (inactive) and 15.8% (inactive), respectively. The Potency result in the assay with 3D7, with 7G8, with AA1029, in the assay on AS120, in the assay with ATS189 and in the assay on ATS95 was “inactive” throughout. Moreover, the Potency entry in the assay on C2A, in the assay with CP185, in the assay on CP191, in the assay with CP192, in the assay on CP194 and in the assay with CP201 was “inactive” each time.
Take `Cc1nc(-c2ccc(OCC(C)C)c(C#N)c2)sc1C(=O)O`: the Z-AUC is 0.79 (inactive) in assay [1], 0.0163 in [1] (setting [4]) and 0.327 in assay [1] (measured here: PEO4 Z-AUC). The z-score in [2] (setting [5]) turned out to be 1.16; in [2] (setting [6]), 0.952; in assay [2] (setting [7]) it was 0.581.
With `CC(C)C[C@H](NC(=O)[C@H](Cc1ccccc1)NC(=O)c1cnccn1)B(O)O`, the Potency in assay [1] is 9.8 nM (active); in assay [2] (TFE3-RCC UOK109 viability, active = Z-AUC below -0.8 in all three lines) it was 118 nM (active). Besides, the Z-AUC is -3.19 in assay [1] (setting [4]) and -2.39 in assay [1] (measured here: PEO4 Z-AUC). In addition, the z-score in assay [2] (setting [5]) is -1.97; in [2] (setting [6]), -3.15; in assay [2] (setting [7]) it was -4.08.
Consider `CCOC(=O)C1=C(O)C(=O)N(Cc2ccccc2)C1`, for which the Z-AUC in [1] is 1.25 (inactive); in assay [1] (setting [4]), 1.01; in [1] (measured here: PEO4 Z-AUC) it was 1.38. Moreover, the z-score in assay [2] (setting [5]) turned out to be 0.919; in [2] (setting [6]), 0.303; in [2] (setting [7]) it was 0.693.
Consider `COc1cc2c(cc1OC)C1CC(=O)C(CC(C)C)CN1CC2` (configuration not stated), for which the Z-AUC in [1] is 0.0378 (inactive); in assay [1] (setting [4]) it was 0.296; in assay [1] (measured here: PEO4 Z-AUC) it was 0.889. Further, the z-score was 0.853 in assay [2] (setting [5]), 0.433 in assay [2] (setting [6]) and 0.758 in [2] (setting [7]). The activity, negative = inhibition was 3.41% (inactive) in [3] (parasite line A) and 0.311% (inactive) in assay [3] (parasite line B). In addition, the Potency result in the assay on 3D7, in the assay on 7G8, in the assay on AA1029, with AS120, with ATS189 and with ATS95 was “inactive” each time. In addition, the Potency entry in the assay on C2A, with CP185, in the assay with CP191, in the assay with CP192, with CP194 and with CP201 was “inactive” each time.
For `CS(=O)(=O)OCCCCOS(C)(=O)=O`, the figures for the Z-AUC in [1], in assay [1] (setting [4]) and in assay [1] (measured here: PEO4 Z-AUC) were 0.989 (inactive), 0.976 and 1.46, respectively. The z-score in assay [2] (setting [5]) was found to be 1.01; in assay [2] (setting [6]), 2.44; in [2] (setting [7]) it was 1.02. Also, the activity, negative = inhibition in [3] (parasite line A) was 5.89% (inactive); in assay [3] (parasite line B), -1.27% (inactive). The Potency entry with 3D7, with 7G8, in the assay with AA1029, in the assay with AS120, in the assay with ATS189 and in the assay on ATS95 was “inactive” throughout. In addition, the Potency entry in the assay with C2A, with CP185, in the assay on CP191, in the assay with CP192, in the assay with CP194 and in the assay with CP201 was “inactive” in each case.
Regarding `CCOC(=O)C(C)Oc1cccc2c(=O)n(CC(=O)Nc3ccc4c(c3)OCCO4)ccc12` (configuration not stated), the Z-AUC in [1] was 0.881 (inactive); in assay [1] (setting [4]), 0.435; in [1] (measured here: PEO4 Z-AUC), 0.282. Moreover, the z-score amounted to 0.811 in assay [2] (setting [5]), 0.396 in [2] (setting [6]) and 0.65 in assay [2] (setting [7]).
In the case of `O=c1c(O)c(-c2cc(O)c(O)c(O)c2)oc2cc(O)cc(O)c12`, the Z-AUC in assay [1] was 1.5 (inactive); in assay [1] (setting [4]), 1.23; in assay [1] (measured here: PEO4 Z-AUC), 1.17. For the same compound, the z-score in [2] (setting [5]) was 0.252; in assay [2] (setting [6]) it was 0.375; in [2] (setting [7]), -0.367.
On to `CC1Cc2ccccc2N1NC(=O)c1ccc(Cl)c(S(N)(=O)=O)c1` (configuration not stated), for which the values for the Z-AUC in assay [1], in assay [1] (setting [4]) and in assay [1] (measured here: PEO4 Z-AUC) were -0.461 (inactive), -0.0256 and 0.0474, respectively. For the same compound, the z-score worked out at 0.928 in assay [2] (setting [5]), 0.508 in assay [2] (setting [6]) and 0.493 in assay [2] (setting [7]).
